Results filed as inconclusive are left out. The source made the active and inactive calls. Unless noted, how the calls were made is not given here.

9 compounds from PubChem BioAssay (NCATS) can be followed below.

A short description of test [1]: qHTS profiling of the MIPE4 collection as inhibitors of Plasmodium falciparum (3D7) proliferation (AID 743344).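 Further: scaled between DMSO vehicle wells and 0.29 µM artemisinin as full inhibition.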 The settings on record: P. falciparum 3D7 in erythrocytes, SYBR Green DNA fluorescence, 72 h; at 28.5 µM unless noted. Put shortly: (§1)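 Parasite DNA was quantified by SYBR Green I fluorescence (ex 485, em 535 nm) after overnight lysis in saponin/Triton buffer at room temperature. Cultures at 0.3% parasitemia and 2.5% hematocrit were first exposed to compound for 72 h at 37 C; signals were normalised to artemisinin (0.29 uM) and vehicle wells.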

A short description of test [2]: qHTS profiling of the MIPE4 collection as inhibitors of Plasmodium falciparum (DD2) proliferation (AID 743345). The settings on record: P. falciparum Dd2 in erythrocytes, SYBR Green DNA, 72 h; at 28.5 µM unless noted. An outline of the steps:
as §1
A general note: In qHTS, concentration-response curves come from the screen itself.

Test [3] in a line: qHTS profiling of the MIPE4 collection as inhibitors of Plasmodium falciparum (DD2) proliferation (Rep 2) (AID 743346). To be noted: P. falciparum Dd2 in erythrocytes, SYBR Green DNA, 72 h; at 28.5 µM unless noted. An outline of the steps:
as §1

Test [4] is described as follows: qHTS profiling of the MIPE4 collection as inhibitors of Plasmodium falciparum (HB3) proliferation (AID 743347).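 Further: plate controls were DMSO vehicle wells for no effect and artemisinin wells for full effect.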 To be noted: P. falciparum HB3 in erythrocytes, SYBR Green DNA, 72 h; at 28.5 µM unless noted. An outline of the steps:
as §1

Test [5] is described as follows: High-throughput drug toxicity screening in the BPDCN cell line Gen2.2 (AID 1224824).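 Further: cells exposed to compounds for 48 h before reading.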 To be noted: Gen2.2 BPDCN cells; at 45.8 µM (top of the series) unless noted. Put shortly:
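Gen2.2 cells, 500 per well in phenol red-free RPMI with 10% FBS, exposed to compounds 48 h at 37 C, 5% CO2; viability by CellTiter-Glo luminescence. Percent activity scaled to DMSO (100%) and 9.2 uM bortezomib final (0%).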

Test [6] is described as follows: High-throughput drug toxicity screening in the BPDCN cell line Cal-1 (AID 1224825). To be noted: Cal-1 BPDCN cell viability, qHTS; at 45.8 µM (top of the series) unless noted. Put shortly: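 CellTiter-Glo luminescence after 48 h compound exposure; percent activity scaled with DMSO as 100% and bortezomib (9.2 uM final) as 0%. Cal-1 cells seeded at 500/well in RPMI, 10% FBS, no phenol red.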

Test [7] can be described thus: qHTS assay for measurement of the activity of small molecule inhibitors on Zika virus induced Caspase-3 activity in human iPSC derived neural progenitor cells (hNPCs) (AID 1224857; active means well fitted curve in the direction sought with a large enough effect; an effect the other way counts as inactive or inconclusive; further: nearly all actives have a fitted effect of over 65% in size; further: potency means the concentration at half of the fitted maximal effect). An outline of the steps: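 Values are percent inhibition of virus-induced caspase-3/7 signal, scaled between uninfected cells and ZIKV-infected cells. Infection used 2 FFU/cell for 6 h after 1 h compound exposure.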

Test [8] in a line: qHTS assay for measurement of the activity of small molecule inhibitors on Zika virus induced Caspase-3 activity in human astrocytoma cells (AID 1224859; active means well fitted curve in the direction sought with a large enough effect; an effect the other way counts as inactive or inconclusive; further: potency means the concentration at half of the fitted maximal effect). Put shortly:
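Compound added 1 h pre-infection; ZIKV 2 FFU/cell on SNB-19 cells, 6 h, 37 C/5% CO2. Caspase-Glo 3/7 luminescence; values as % inhibition of ZIKV-induced caspase activity.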

Test [9] is described as follows: qHTS Screen of the MIPE 4.0 Collection Against Ewings Sarcoma (TC71) (AID 1259253; active means well fitted curve in the direction sought with a large enough effect; an effect the other way counts as inactive or inconclusive; further: nearly all actives have a fitted effect of over 40% in size; further: potency means the concentration at half of the fitted maximal effect). An outline of the steps:
(§2)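 Dose series incubated 48 h with cells in RPMI plus 5% FBS, glutamine and penicillin/streptomycin; cell viability then quantified via CellTiter-Glo.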

Test [10] is described as follows: qHTS Screen of the MIPE 4.0 Collection Against Ewings Sarcoma (EW8) (AID 1259255; active means well fitted curve in the direction sought with a large enough effect; an effect the other way counts as inactive or inconclusive; further: nearly all actives have a fitted effect of over 35% in size; further: potency means the concentration at half of the fitted maximal effect;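 on viability: 100% = DMSO-treated cells and 0% = medium-only wells without cells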). Put shortly: as §2
The nature of test [11]: qHTS Screen of the MIPE 4.0 Collection Against Ewings Sarcoma (TC32) (AID 1259256; active means well fitted curve in the direction sought with a large enough effect; an effect the other way counts as inactive or inconclusive; further: nearly all actives have a fitted effect of over 45% in size; further: potency means the concentration at half of the fitted maximal effect). Put shortly:
as §2

The nature of test [12]: qHTS profiling for inhibitors of Plasmodium falciparum (DD2) proliferation (AID 743323). The settings on record: lower = more inhibition; at 28.7 µM (top of the series) unless noted. Put shortly:
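SYBR Green fluorescence (ex 485, em 535 nm) of lysed cultures gives parasite DNA content; wells normalized to artemisinin (0.29 uM) and DMSO controls. Infected red cells: 0.3% parasitemia, 2.5% hematocrit, 72 h, 37 C.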

The nature of test [13]: qHTS profiling for inhibitors of Plasmodium falciparum (HB3) proliferation (AID 743324; active means well fitted curve in the direction sought with a large enough effect; an effect the other way counts as inactive or inconclusive;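 further: 100% = DMSO vehicle wells and 0% = artemisinin-treated control wells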). The settings on record: Plasmodium falciparum HB3 blood-stage proliferation; at 28.7 µM (top of the series) unless noted. Put shortly: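 SYBR Green fluorescence (485 ex/535 em) of lysed cultures, incubated overnight at room temperature in the dark, quantifies parasite DNA. Infected erythrocytes at 0.3% parasitemia and 2.5% hematocrit were exposed 72 h; values normalized to DMSO and 0.29 uM artemisinin controls.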

Test [14] in a line: Identifying Small Molecule Inhibitors of Pancreatic Cancer Stem Cells (SN12C, Adherent) (AID 1259358; active means well fitted curve in the direction sought with a large enough effect; an effect the other way counts as inactive or inconclusive;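 further: cell survival measured after 48 h of compound exposure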). An outline of the steps: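 Endpoint: ATP-based luminescence, 48 h drug exposure. Bortezomib at 9.2 uM final as full-kill control; DMSO vehicle as negative control; activity normalized between vehicle and cell-free wells.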

With `CNC(=O)[C@H](Cc1ccccc1)NC(=O)[C@H](CC(C)C)[C@H](CSc1cccs1)C(=O)NO`, in [1], the parasite growth, % of DMSO control stood at 4.98%. For the same compound, in test [2], the parasite growth remaining, % of DMSO control (lower = more inhibition) worked out at 8.14%. In test [3], this compound displayed a parasite growth, % of control (lower = inhibition) of 11.7%. Also, the growth, % of control in test [4] was 4.59%. Further, the cell viability, % of control (lower = more cytotoxic) in [5] was 63.4%. For the same compound, in test [6], the viability (% of control) came to 56.4%. Also, the Potency result in [7], in test [8], in test [10] and in test [11] was “inactive” throughout. In addition, the Potency in [9] was 5.9 µM (active).

Take `CN(C(Cc1ccc(OS(=O)(=O)c2cccc3cnccc23)cc1)C(=O)N1CCN(c2ccccc2)CC1)S(=O)(=O)c1cccc2cnccc12` (stereo unspecified): the parasite growth, % of DMSO control in [1] was 6.17%. The parasite growth remaining, % of DMSO control (lower = more inhibition) in [2] worked out at 7.38%. This compound also gave a parasite growth, % of control (lower = inhibition) in test [3] of 10.8%. Also, the cell viability, % of control (lower = more cytotoxic) in test [5] is 116%. In [6], the viability (% of control) was determined as 85.3%. The Potency result in [7] and in [8] was “inactive” throughout. Also, the Potency in test [9] is 18.7 µM (active); in test [11], 16.6 µM (active).

For the compound `COc1ccc2nc3cc(Cl)ccc3c(Nc3cc(CN4CCCC4)c(O)c(CN4CCCC4)c3)c2n1`, in test [12], the activity, percent of control was -0.214%. In addition, the remaining proliferation (% of control), lower = more inhibition in test [13] was -0.744%. The compound also gave a parasite growth remaining, % of DMSO control (lower = more inhibition) in [2] of 6.47%. The compound also showed a parasite growth, % of control (lower = inhibition) in test [3] of 7.91%. This compound also returned a growth, % of control in test [4] of 13.2%. The cell viability, % of control (lower = more cytotoxic) in test [5] was determined as 21.4%. Moreover, the viability (% of control) in test [6] worked out at 8.39%. Also, the Potency result in test [7] and in test [8] was “inactive” in each case. In addition, the Potency in test [10] is 26.4 µM (active); in test [11], 16.6 µM (active).

On to `C[C@@H]1CCO[C@H]2Cn3cc(C(=O)NCc4ccc(F)cc4F)c(=O)c(O)c3C(=O)N12`, for which, in [1], the parasite growth, % of DMSO control is 55%. The same compound came in with a parasite growth remaining, % of DMSO control (lower = more inhibition) in [2] of 53.9%. Besides, the parasite growth, % of control (lower = inhibition) in test [3] amounted to 38.3%. Besides, the cell viability, % of control (lower = more cytotoxic) in test [5] was found to be 58.3%. Further, the viability (% of control) in test [6] is 12.5%. Moreover, the Potency entry in test [7] and in test [8] was “inactive” each time. The values for the Potency in [9] and in [10] were 13.2 µM (active) and 20.9 µM (active), respectively.

In [1], `O=C1NC(=O)C(=Cc2ccc(-c3ccc(F)cc3O)o2)S1` came in with a parasite growth, % of DMSO control of 34.3%. The compound further showed a parasite growth remaining, % of DMSO control (lower = more inhibition) in test [2] of 71.3%. In test [4], this compound yielded a growth, % of control of 34.2%. In addition, the cell viability, % of control (lower = more cytotoxic) in [5] is 31.9%. For the same compound, the viability (% of control) in test [6] stood at 92.1%. Besides, the Potency in [7] is 16.6 µM (active); in test [8], 14.8 µM (active); in test [9], 23.5 µM (active); in test [11], 23.5 µM (active).

The compound `O=C(c1ccc(C=Cc2n[nH]c3ccccc23)cc1)N1CCNCC1` displayed a parasite growth, % of DMSO control in test [1] of 22.1%. In addition, the parasite growth remaining, % of DMSO control (lower = more inhibition) in test [2] came out at 31.2%. In [4], this compound gave a growth, % of control of 6.97%. Moreover, the cell viability, % of control (lower = more cytotoxic) in test [5] was found to be 57.2%. Besides, in test [6], the viability (% of control) was 18%. Further, the Potency result in test [7] and in test [8] was “inactive” each time. The values for the Potency in test [10] and in test [11] were 0.662 µM (active) and 0.743 µM (active), respectively.

On to `CN[C@@H]1[C@@H](O)[C@@H](O[C@@H]2[C@@H](O)[C@H](O[C@H]3O[C@H](CN)[C@@H](O)[C@H](O)[C@@H]3O)[C@@H](N)C[C@@H]2NC(=O)[C@@H](O)CN)OC[C@]1(C)O`, for which, in test [1], the parasite growth, % of DMSO control was 94%. This compound also returned a parasite growth remaining, % of DMSO control (lower = more inhibition) in test [2] of 99.3%. Further, in test [3], the parasite growth, % of control (lower = inhibition) came out at 90.7%. The cell viability, % of control (lower = more cytotoxic) in [5] was found to be 111%. Also, in test [6], the viability (% of control) worked out at 100%. The Potency result in test [7], in [8], in [9], in test [10] and in test [11] was “inactive” throughout.

As for `OC(c1cc(C(F)(F)F)nc2c(C(F)(F)F)cccc12)C1CCCCN1` (stereo unspecified), the parasite growth, % of DMSO control in test [1] is 11%. In addition, the parasite growth remaining, % of DMSO control (lower = more inhibition) in [2] stood at 9.36%. In [3], this compound gave a parasite growth, % of control (lower = inhibition) of 23.2%. In test [4], this compound registered a growth, % of control of 61.8%. The cell viability, % of control (lower = more cytotoxic) in test [5] turned out to be 9.36%. Further, the viability (% of control) in test [6] is 7.54%. Moreover, the Potency entry in test [7] and in [8] was “inactive” each time. Moreover, the Potency in test [9] is 20.9 µM (active); in test [10] it was 20.9 µM (active); in test [11] it was 26.4 µM (active).

As for `O=C(O)Cc1cccc(OCCCN(Cc2cccc(C(F)(F)F)c2Cl)CC(c2ccccc2)c2ccccc2)c1`, the activity, percent of control in test [12] came out at 34.1%. For the same compound, the remaining proliferation (% of control), lower = more inhibition in test [13] came out at 5.3%. Moreover, the parasite growth, % of DMSO control in test [1] is 20.8%. The compound also registered a parasite growth remaining, % of DMSO control (lower = more inhibition) in [2] of 42.2%. Moreover, the growth, % of control in [4] was 15.4%. The cell viability, % of control (lower = more cytotoxic) in test [5] was found to be 170%. Also, the viability (% of control) in [6] turned out to be 117%. In addition, the Potency entry in [7], in test [8] and in test [14] was “inactive” throughout. The Potency in test [9] and in [11] was 20.9 µM (active) throughout.
